Active and inactive are the calls of the source. How the source made its calls: active means hit-call score of the fitted dose curve at least 0.9, where 1 is the maximum; inactive means score below 0.9.

The record followed here is PubChem BioAssay (EPA / NIEHS).

Read-out in one test: not listed separately
The experiment in a line: BSK_hDFCGF_Proliferation: Cell Proliferation Assessment in the BioMAP Diversity Plus: hDFCGF Assay (AID 2283059).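 Further: curves fitted for both rise and fall of signal versus DMSO baseline.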 The note with it: primary human foreskin fibroblasts. Summed up: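 Primary human foreskin fibroblasts, sub-confluent; […]; 10% TCA fix, 0.1% SRB stain, A560 total protein. Gain/loss fitted bidirectionally vs DMSO control.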
For the compound `CCN(Cc1cccc(S(=O)(=O)O)c1)c1ccc(C(=C2C=CC(=[N+](CC)Cc3cccc(S(=O)(=O)O)c3)C=C2)c2ccccc2S(=O)(=O)[O-])cc1`, the result was inactive.
The same measure, in the same setting: then `CCCCOC(=O)CC(CC(=O)OCCCC)(OC(C)=O)C(=O)OCCCC`, with “inactive”.
Take `O=c1c(-c2ccc(O)cc2)coc2cc(O)cc(O)c12`: the AC50 was 11.7 µM (active).
Still for that read-out and setting: then `CN(C)C(=O)C1(N2CCCCC2)CCN(CC[C@@]2(c3ccc(Cl)c(Cl)c3)CN(C(=O)c3ccccc3)CCO2)CC1`, with 5.15 µM (active); and `CCCCOC(=O)c1ccc(O)cc1`, with 20 µM (active).
Still for that read-out and setting: the result for `O=C1CCC(C2CCCCC2)CC1` reads 19.5 µM (active).
As to `CCO[Si](CCCNC(N)=O)(OCC)OCC`, the result was inactive.
In the case of `CCCCCCCCCCCCO`, the half-maximal activity concentration (AC50) is 26.5 µM (active).
Consider `C[C@]12CC[C@@H]3c4ccc(O)cc4CC[C@H]3[C@@H]1CCC2=O`, for which the AC50 was 17.6 µM (active).
Same read-out and setting: then `CC/C(=C(/CC)c1ccc(O)cc1)c1ccc(O)cc1`, with 7.02 µM (active); and `CCCCCc1ccc(N)cc1`, with 9.38 µM (active).
With `CN1C(=O)CC[C@H]1c1cccnc1`, the outcome was inactive.
Regarding `O=C(O)Cc1cc(I)c(Oc2ccc(O)c(I)c2)c(I)c1`, the half-maximal activity concentration (AC50) is 13.7 µM (active).
Same read-out and setting: the result for `CCCCCCCCCCCC[N+](C)(C)C` reads 8.97 µM (active).
As to `CCCCCCCCCC(=O)O`, the outcome was inactive.
In the case of `Cc1cc(F)ccc1-c1cc(N2CC[C@@H](O)[C@H]2CO)ncc1N(C)C(=O)C(C)(C)c1cc(C(F)(F)F)cc(C(F)(F)F)c1`, the AC50 is 10.9 µM (active).
The same measure, in the same setting: then `CC(C)(C)c1csc(-c2cc3cc(OCc4ccccc4CC(=O)O)ccc3o2)n1`, with 9.8 µM (active); and `CC(=O)N1CCN(c2ccc(OC[C@H]3CO[C@](Cn4ccnc4)(c4ccc(Cl)cc4Cl)O3)cc2)CC1`, with 20 µM (active).
The same measure, in the same setting: then `CN(C)c1ccc(C(=C2C=CC(=[N+](C)C)C=C2)c2ccc(N(C)C)cc2)cc1`, with 1.39 µM (active); and `O=C(Nc1ccc(Cl)cc1)Nc1ccc(Cl)c(Cl)c1`, with 0.477 µM (active).
Regarding `CCCCCCCCN(C)CCCCCCCC`, the result was inactive.
Same read-out and setting: then `c1ccc2ccccc2c1`, with “inactive”.
In the case of `CCCCCCCCCCCO`, the concentration at half-maximal activity (AC50) was 20 µM (active).
Take `CC[C@@H]1C[C@H](N(Cc2cc(C(F)(F)F)cc(C(F)(F)F)c2)C(C)=O)c2cc(C(F)(F)F)ccc2N1C(=O)OC(C)C`: the outcome was inactive.
For the compound `CCCCCCCC[Si](OCC)(OCC)OCC`, the concentration at half-maximal activity (AC50) was 28.3 µM (active).
Take `O=C(OCCCCCCOC(=O)c1ccccc1)c1ccccc1`: the outcome was inactive.
Still for that read-out and setting: then `COCC(C)OCC(C)OCC(C)O` (stereo not given), with “inactive”.
For the compound `Cc1oc2c(NC(=O)c3c(Cl)cccc3Cl)cccc2c1C(C)(C)O`, the AC50 is 14.1 µM (active).
For `Clc1cc(Cl)c2c(c1)N=C1CCCCCN1C2`, the outcome was inactive.
Regarding `O=C(O)Cn1c(=O)n(Cc2ccc(Br)cc2F)c(=O)c2ccc(Cl)cc21`, the outcome was inactive.
Still for that read-out and setting: the result for `Oc1ccccc1` reads “inactive”.
Turning to `OC12N=C(c3ccccc3)SC1Cc1cc(Cl)ccc12` (stereo not given), the outcome was inactive.
The same measure, in the same setting: the result for `Cc1ccc(C(C)C)cc1` reads “inactive”.
The same measure, in the same setting: the result for `Cc1cn([C@H]2C[C@H](N=[N+]=[N-])[C@@H](CO)O2)c(=O)[nH]c1=O` reads “inactive”.
Take `NC(=O)c1nc(-c2cccc(-c3cc(F)ccc3OCC(F)(F)C(F)(F)F)c2)n[nH]1`: the AC50 was 31.1 µM (active).
Still for that read-out and setting: the result for `CCCOC(=O)c1cc(O)c(O)c(O)c1` reads 8.01 µM (active); that for `O=CCCCC=O`, 25.3 µM (active).
The same measure, in the same setting: then `COc1cc(C(=O)NC2CCN(C)CC2)ccc1Nc1ncc2c(n1)N(C1CCCC1)CC(F)(F)C(=O)N2C`, with 4.95 µM (active).

Read-out in another test: Macrophage colony-stimulating factor (MCSF), CSF1 (gene 1435)
The test can be described thus: BSK_hDFCGF_MCSF: BioMAP Diversity Plus: hDFCGF Assay for Macrophage colony-stimulating factor (MCSF) Biomarker Activity (AID 2283060). The note with it: primary human foreskin fibroblasts; actives raise or lower the signal. The procedure, abridged:
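M-CSF levels, determined by ELISA, are taken at 24 h after dosing human skin fibroblasts. Responses in either direction are fitted with DMSO serving as the baseline.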
Turning to `CCN(Cc1cccc(S(=O)(=O)O)c1)c1ccc(C(=C2C=CC(=[N+](CC)Cc3cccc(S(=O)(=O)O)c3)C=C2)c2ccccc2S(=O)(=O)[O-])cc1`, the outcome was inactive.
The same measure, in the same setting: the result for `CCCCOC(=O)CC(CC(=O)OCCCC)(OC(C)=O)C(=O)OCCCC` reads “inactive”; that for `O=c1c(-c2ccc(O)cc2)coc2cc(O)cc(O)c12`, “inactive”.
Consider `CN(C)C(=O)C1(N2CCCCC2)CCN(CC[C@@]2(c3ccc(Cl)c(Cl)c3)CN(C(=O)c3ccccc3)CCO2)CC1`, for which the concentration at half-maximal activity (AC50) was 20.8 µM (active).
In the case of `CCCCOC(=O)c1ccc(O)cc1`, the outcome was inactive.
For the compound `O=C1CCC(C2CCCCC2)CC1`, the half-maximal activity concentration (AC50) is 29.8 µM (active).
`CCO[Si](CCCNC(N)=O)(OCC)OCC`: the result was inactive.
Turning to `CCCCCCCCCCCCO`, the AC50 was 33.4 µM (active).
Take `C[C@]12CC[C@@H]3c4ccc(O)cc4CC[C@H]3[C@@H]1CCC2=O`: the result was inactive.
Take `CC/C(=C(/CC)c1ccc(O)cc1)c1ccc(O)cc1`: the AC50 was 20 µM (active).
For `CCCCCc1ccc(N)cc1`, the result was inactive.
The same measure, in the same setting: the result for `CN1C(=O)CC[C@H]1c1cccnc1` reads “inactive”; that for `O=C(O)Cc1cc(I)c(Oc2ccc(O)c(I)c2)c(I)c1`, “inactive”.
Regarding `CCCCCCCCCCCC[N+](C)(C)C`, the AC50 is 11.9 µM (active).
Consider `CCCCCCCCCC(=O)O`, for which the result was inactive.
For the compound `Cc1cc(F)ccc1-c1cc(N2CC[C@@H](O)[C@H]2CO)ncc1N(C)C(=O)C(C)(C)c1cc(C(F)(F)F)cc(C(F)(F)F)c1`, the AC50 was 11.1 µM (active).
Same read-out and setting: the result for `CC(C)(C)c1csc(-c2cc3cc(OCc4ccccc4CC(=O)O)ccc3o2)n1` reads 13 µM (active); that for `CN(C)c1ccc(C(=C2C=CC(=[N+](C)C)C=C2)c2ccc(N(C)C)cc2)cc1`, 1.77 µM (active); that for `O=C(Nc1ccc(Cl)cc1)Nc1ccc(Cl)c(Cl)c1`, 0.284 µM (active).
For `CCCCCCCCN(C)CCCCCCCC`, the result was inactive.
On the same count and under the same terms, then `c1ccc2ccccc2c1`, with “inactive”.
As to `CCCCCCCCCCCO`, the half-maximal activity concentration (AC50) was 29.8 µM (active).
Take `CC[C@@H]1C[C@H](N(Cc2cc(C(F)(F)F)cc(C(F)(F)F)c2)C(C)=O)c2cc(C(F)(F)F)ccc2N1C(=O)OC(C)C`: the outcome was inactive.
On the same count and under the same terms, the result for `CCCCCCCC[Si](OCC)(OCC)OCC` reads “inactive”.
On the same count and under the same terms, the result for `O=C(OCCCCCCOC(=O)c1ccccc1)c1ccccc1` reads “inactive”.
Still for that read-out and setting: the result for `COCC(C)OCC(C)OCC(C)O` (stereo not given) reads “inactive”.
Take `Cc1oc2c(NC(=O)c3c(Cl)cccc3Cl)cccc2c1C(C)(C)O`: the result was inactive.
On the same count and under the same terms, the result for `Clc1cc(Cl)c2c(c1)N=C1CCCCCN1C2` reads “inactive”.
On to `O=C(O)Cn1c(=O)n(Cc2ccc(Br)cc2F)c(=O)c2ccc(Cl)cc21`, for which the result was inactive.
Same read-out and setting: then `Oc1ccccc1`, with “inactive”.
Regarding `OC12N=C(c3ccccc3)SC1Cc1cc(Cl)ccc12` (stereo not given), the result was inactive.
Same read-out and setting: the result for `Cc1ccc(C(C)C)cc1` reads “inactive”; that for `Cc1cn([C@H]2C[C@H](N=[N+]=[N-])[C@@H](CO)O2)c(=O)[nH]c1=O`, “inactive”.
In the case of `NC(=O)c1nc(-c2cccc(-c3cc(F)ccc3OCC(F)(F)C(F)(F)F)c2)n[nH]1`, the AC50 is 44 µM (active).
As to `CCCOC(=O)c1cc(O)c(O)c(O)c1`, the result was inactive.
`O=CCCCC=O`: the concentration at half-maximal activity (AC50) is 30.6 µM (active).
On to `COc1cc(C(=O)NC2CCN(C)CC2)ccc1Nc1ncc2c(n1)N(C1CCCC1)CC(F)(F)C(=O)N2C`, for which the half-maximal activity concentration (AC50) was 14.9 µM (active).
